Reference: paper PMC4336329 (PLoS ONE, 2015)
In all, about 310,000 compounds went through this assay and about 14,000 (4.5%) showed an effect of 50% or more. The effect is printed as a negative number. The list comes from a sample in which strong results are over-represented; it also holds similar structures and randomly drawn compounds.

What follows are molecules tested against human ether-à-go-go-related gene (hERG) potassium channel (human, UniProt Q12809) (assay: primary screen, population patch clamp on CHO cells stably expressing hERG; higher = less effect of the substance).
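Further: peak tail current of the secondary pulse compared with the same well before compound.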

Chain of human ether-à-go-go-related gene (hERG) potassium channel (Q12809 whole entry, looked up): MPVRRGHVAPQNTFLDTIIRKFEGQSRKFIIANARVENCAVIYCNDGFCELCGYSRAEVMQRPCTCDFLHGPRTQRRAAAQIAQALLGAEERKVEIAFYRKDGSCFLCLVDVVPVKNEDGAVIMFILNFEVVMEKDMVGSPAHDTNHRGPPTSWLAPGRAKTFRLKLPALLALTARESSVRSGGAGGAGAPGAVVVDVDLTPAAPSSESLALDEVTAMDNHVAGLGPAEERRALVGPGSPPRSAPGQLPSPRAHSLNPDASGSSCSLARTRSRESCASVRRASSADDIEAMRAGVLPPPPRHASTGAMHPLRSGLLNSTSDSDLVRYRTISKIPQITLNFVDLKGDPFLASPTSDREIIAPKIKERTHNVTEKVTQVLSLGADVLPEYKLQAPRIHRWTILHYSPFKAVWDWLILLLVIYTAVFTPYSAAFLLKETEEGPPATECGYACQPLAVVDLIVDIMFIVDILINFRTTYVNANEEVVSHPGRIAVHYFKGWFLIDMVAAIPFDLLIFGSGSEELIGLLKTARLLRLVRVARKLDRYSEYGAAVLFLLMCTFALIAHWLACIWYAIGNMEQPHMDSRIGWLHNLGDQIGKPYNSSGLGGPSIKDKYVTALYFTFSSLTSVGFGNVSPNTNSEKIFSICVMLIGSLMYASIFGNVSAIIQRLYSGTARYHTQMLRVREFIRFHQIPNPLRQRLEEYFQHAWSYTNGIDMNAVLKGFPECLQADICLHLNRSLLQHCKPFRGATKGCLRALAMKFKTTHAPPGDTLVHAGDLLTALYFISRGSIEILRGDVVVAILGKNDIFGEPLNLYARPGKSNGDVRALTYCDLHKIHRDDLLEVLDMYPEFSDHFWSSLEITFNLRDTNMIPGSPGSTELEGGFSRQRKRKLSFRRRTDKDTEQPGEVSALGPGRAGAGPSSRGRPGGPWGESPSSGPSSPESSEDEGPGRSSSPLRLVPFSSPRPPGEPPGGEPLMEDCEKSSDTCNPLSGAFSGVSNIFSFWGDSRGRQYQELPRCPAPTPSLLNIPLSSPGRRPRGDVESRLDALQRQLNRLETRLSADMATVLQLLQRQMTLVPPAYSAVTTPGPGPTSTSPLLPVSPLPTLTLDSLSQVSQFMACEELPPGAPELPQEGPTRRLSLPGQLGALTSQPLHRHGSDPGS

SMILES	hERG current change (%, negative = inhibition) at 10uM [%]
COc1ccc(CCC(=O)NCc2cn3ccc(C)cc3n2)cc1	-52
O=C(c1ccc(CS(=O)(=O)c2ccc(Br)cc2)o1)N1CCN(c2ccccn2)CC1	-36
Fc1ccc(CNC2CCN(Cc3ccccc3)CC2)cc1	-65.3
COc1coc(C(O)CN)cc1=O (stereo not shown)	4.57
COc1ccc2nc(NS(=O)(=O)c3ccc(NC(C)=O)cc3)sc2c1	14
CCn1c(COc2ccc3c(c2)CCCC3)nnc1SCC(=O)Nc1ccc(C(=O)OC)cc1	5.43
O=C(CN1CCN(C(=O)C2COc3ccccc3O2)CC1)Nc1ccc(F)cc1 (stereo not shown)	-75.7
O=C(NC1CCN(Cc2ccccc2)CC1)c1ccc(CS(=O)c2ccc(F)cc2)o1 (stereo not shown)	-22.4
Cc1ccc(C(CCNC(C)c2cccs2)c2ccco2)cc1 (stereo not shown)	-57.1
CN(CC(=O)NCc1ccc(F)cc1)S(=O)(=O)c1cccc2nsnc12	-21.1
CC(C)Cc1nc2oc3c(NCc4cccnc4)ncnc3c2c2c1CCC2	-50.8
Cc1nc2c(ccc3nc(NC(=O)c4ccc5c(c4)OCCO5)sc32)s1	-74.3
CCN(CC(=O)Nc1c(C(=O)OC)[nH]c2ccc(C)cc12)c1ccc2c(c1)OCO2	2.19
O=C(CN1CCN(CCC(=O)Nc2ccccc2F)CC1)Nc1ccc(Cl)cc1	-76.8
Cc1ccccc1-c1nc(CN2CCC(C(=O)NCCCN3CCOCC3)CC2)c(C)o1	-10.8
COC(=O)c1sc2nc(SCc3cccc(Cl)c3)n(N)c(=O)c2c1C	1.39
Cc1csc(C(C#N)C(=O)c2ccc(S(=O)(=O)N3CCCC3)cc2)n1 (stereo not shown)	5.45
O=C1c2ccccc2C(=O)N1CCc1csc(-c2cccc(F)c2)n1	-22.5
CSc1nc(SC)c2c3c(oc2n1)COC(C)(C)C3	7.86
CC(=O)CCn1cnc([N+](=O)[O-])n1	23
O=C(C1=C[C@H](c2csc3ccccc23)C[C@H](OCc2ccc(CO)cc2)O1)N1CCCCCCC1	-15.1
COc1ccc(-n2cnc3cc(C(=O)N4CCC5(CC4)OCCO5)ccc32)cc1	-42.8

SMILES	hERG current change (%, negative = inhibition) at 10uM [%]
CN1CCN(CC(=O)Nc2ccc(Oc3ccccc3)cc2)CC1	-47.5
COc1ccc(C2=NS(=O)(=O)N(C)C(C(=O)NC(C)c3ccccc3)=C2)cc1 (stereo not shown)	-23.8
COc1cc(OC)cc(C(=O)N2CCC(N3CCCCCC3)CC2)c1	-5.77
CCCCCCSc1nsc(N)n1	-10.8
CCOC(=O)c1ccc(NC(=O)CN2CCN(Cc3ccccc3)CC2)cc1	-51
COc1ccc(NC(=O)CN2CCN(CC(=O)Nc3ccc(OC)cc3)CC2)cc1	-76.6
CCN(CC)S(=O)(=O)c1ccc2c(c1)nc(CCC(=O)Nc1ccc3c(c1)OCO3)n2CC	-0.447
COc1ccc(CNc2ccc3c(c2)nc(C)n3C)cc1	-31.9
O=C(OCc1cccc([N+](=O)[O-])c1)c1ccc2ccccc2n1	7.33
c1ccc(-c2oc3ncnc(NCCN4CCOCC4)c3c2-c2ccccc2)cc1	-21.3
COC(=O)c1c(C(=O)OC)c(-c2ccc(Br)cc2)n2c1CS(=O)C2 (stereo not shown)	-1.16
Nc1ccc(Oc2ccc(Br)cc2)cc1	-4.61
Cc1ccc(N(CC(O)CN2CCCC2)S(=O)(=O)c2ccc(C)cc2)cc1.Cl (stereo not shown)	-76.4
O=C(Nc1nc2ccccc2[nH]1)c1cccc(S(=O)(=O)N2CCOCC2)c1	-8.91
Cc1ccc(-n2nc3c(=O)n(C(C)C(=O)NCc4ccc(Cl)cc4)nc(C)c3c2C)cc1 (stereo not shown)	-63.5
Cn1c(CCN2CCCCC2)nc2cc(NS(=O)(=O)c3ccc(F)cc3)ccc21	-67.6
C=CCn1c(SCC(=O)Nc2cccnc2Cl)nnc1-c1ccccc1F	-15.5
CCOc1ccc(N2C(=O)/C(=C/c3cccs3)N(CC(=O)OC)C2=S)cc1	-28
CCn1c(SCc2ccc([N+](=O)[O-])cc2)nnc1C(C)NC(=O)c1ccccc1Br (stereo not shown)	-27.6
CCC(=O)N1CCN(c2ccccc2NC(=S)NC(=O)c2cccc([N+](=O)[O-])c2)CC1	-69.9
CC(C)NC(=O)NC(=O)CSc1ncccn1	15.7
O=C(Oc1c(Br)cc([N+](=O)[O-])cc1Br)c1cccnc1	16.7

SMILES	hERG current change (%, negative = inhibition) at 10uM [%]
Cc1ccc(-c2cc([C@H]3[C@@H]4C=CCC[C@@]4(C)C(=O)N3Cc3ccccc3)ccc2F)cc1	8.75
COc1ccc(NC(=O)N2CCC(Cc3ccccc3)CC2)cc1	-3.45
Cc1ccc(NC(=O)CN(C)C(=O)c2ccc(-n3cncn3)c([N+](=O)[O-])c2)cc1	-49.2
CC(C)(C)c1cc(-c2n[nH]c(=S)n2-c2ccc(Cl)cc2)n[nH]1	17.3
Cc1ccc(OCC(=O)NC(C)c2ccccc2)cc1 (stereo not shown)	-1.19
O=C(c1ccco1)N(Cc1cccc(Cl)c1)C1CCS(=O)(=O)C1 (stereo not shown)	-59
CC(C)CCN1CCN(Cc2ccc(C#CCCO)cc2)CC1CCO (stereo not shown)	-6.37
Oc1ccc(-c2nnc(Nc3ccccc3)c3ccccc23)cc1	-58.9
O=C(O)C(=O)O.O=C(c1ccco1)N1CCN(Cc2cccc3ccccc23)CC1	-24.3
O=C1NCC(COc2cccc3ccccc23)O1 (stereo not shown)	13.3
O=S(=O)(c1ccc(SCc2ccc(Cl)cc2)nc1)N1CCCC1	-8.21
CCOc1ccccc1N1CCN(CC(O)COc2ccc3c(C)cc(=O)oc3c2)CC1 (stereo not shown)	-53.1
Cc1ncc(CN2CCCC(C(=O)c3ccc(C(C)(C)C)cc3)C2)s1 (stereo not shown)	-72.8
CC1(C)CC(=O)CC2(C1)NCC(c1ccccc1Cl)c1c2[nH]c2ccccc12.Cl (stereo not shown)	-51.4
Cc1ccsc1C(=O)N1CCCC(CCC(=O)NCc2ccccc2F)C1 (stereo not shown)	-7.46
Cc1ccc(-c2ccc(S(=O)(=O)NCC3CCCO3)cc2)cc1 (stereo not shown)	26.2
C/C(N)=C(/C#N)C(=O)COC(=O)c1ccccc1O	-0.192
Cc1oc(-c2ccc(Cl)cc2)nc1CN1CCCN(C(=O)c2ccco2)CC1	-72.4
Cc1ccc(C(=O)c2cc([N+](=O)[O-])ccc2N2CCOCC2)cc1C	-17
COc1ccc(C(=O)N/C(=C/c2cccs2)C(=O)NN)cc1OC	13.7
CCCn1c(=N)n(CC(O)COc2ccc(C)cc2)c2ccccc21.Cl (stereo not shown)	-89
Cc1cccc(NC(=O)CNC(=O)CN2CCN(C)CC2)c1C	7.6

SMILES	hERG current change (%, negative = inhibition) at 10uM [%]
O=S(=O)(c1cccc2nonc12)N1CCN(c2ccccc2F)CC1	4.42
COc1ccc2oc(C(=O)NCCC(C)C)c(C)c2c1	-0.78
COc1ccc(N(CC(=O)Nc2cccc([N+](=O)[O-])c2C)S(C)(=O)=O)cc1OC	-7.79
COc1ccc(Cn2nnnc2C(c2cc3cccc(C)c3[nH]c2=O)N2CCOCC2)cc1 (stereo not shown)	-43.6
COc1cc(C(=O)NC(=S)Nc2ccc(NC(=O)c3ccco3)cc2)cc(OC)c1OC	-6.61
Cl.NS(=O)(=O)c1ccc(CCNC/C=C/c2ccccc2)cc1	-48.7
CC(=O)NCCc1nc2cc(NC(=O)COc3ccc(C)cc3)ccc2n1C	14.2
COCCCNC(=O)CSc1nc2ccccc2c(=O)n1CCCC(=O)NCC1CCCO1 (stereo not shown)	-0.988
Cc1ccc(NC(=O)COC(=O)COc2cccc3c2OC(C)(C)C3)cc1C	-13.9
CCCCNc1ncnc2sc3c(c12)CCN(CCC)C3	-76
CC[C@H](C)[C@H](NC(N)=O)C(=O)NCCc1ccc(OC)c(OC)c1	20.1
CC1CCCN(c2ccc(F)cc2N)C1.Cl (stereo not shown)	11.2
CCCCC(=O)Nc1nnc(-c2ccco2)o1	-0.241
C/C(=N/Nc1nc(C)cc(C)n1)c1ccc(Br)cc1	-14.9
Cc1ccc(SCCCCN2CCOCC2)cc1.Cl	-24.6
CC(C)(C)c1ccc(C(=O)NCCN2CCCC2)cc1.Cl	-6.48
O=C(N/N=C/c1cn(-c2ccccc2)nc1-c1cccnc1)c1ccc(F)cc1	-41.3
O=C(NCCOc1ccccc1)c1ccccc1SCC(=O)N1CCCC1	14.9
Cc1oc(-c2ccc(Cl)cc2)nc1CN1CCC(C(=O)N2CCN(Cc3ccccc3)CC2)CC1	-69.1
Cc1ccc(OCCCC(=O)Nc2cc(Cl)ccc2-n2cncn2)cc1	-22.4
COc1cc(C=O)ccc1OCc1ccncc1	16.5
Cc1ccc(CNC(=O)/C=C/c2ccc(Br)o2)cc1	-26.2
